{"source": "ChEMBL document CHEMBL3988442", "about": "“University of Dundee, Small-Polar-MMV Screening Library” (2021)", "note": "In all, about 69,000 compounds went through this assay and about 950 (1.4%) showed an effect of 50% or more. Only a selection was taken, and strong results are over-represented in it overall.", "data": [{"tested_on": "Mycobacterium tuberculosis", "experiment": "Cornell M. t heat shock assay; note: in the data most compounds retested in dose-response had high values", "type": "functional, organism-based", "design": "dose or concentration left out as unconfirmed", "units": {"Percent Effect": "%"}, "values": [{"smiles": "CC(C)CN1Cc2nc(N3CCCC3)ncc2C1=O", "Percent Effect": -13.83}, {"smiles": "Cc1cccc(COc2ccc(C(C)N)cc2)c1.Cl", "note": "(stereo not drawn)", "Percent Effect": 2.748}, {"smiles": "CCc1ocnc1C(=O)N1CCOC(CCCC(C)C)C1", "note": "(stereo not drawn)", "Percent Effect": 2.233}, {"smiles": "Cl.O=C(NC1CCCC1)C1(Cc2cc(C3CCOC3)no2)CCNCC1", "note": "(stereo not drawn)", "Percent Effect": 5.68}, {"smiles": "CCN1Cc2cc(F)ccc2N(C(C)=O)CCC1=O", "Percent Effect": 51.48}, {"smiles": "CCSCCn1cc(-c2nccs2)nn1", "Percent Effect": 12.13}, {"smiles": "O=C(NCc1cccnc1)N[C@H]1CC[C@@]2(CCC(=O)N2CC2CC2)CC1.O=C(O)C(F)(F)F", "Percent Effect": 35.19}, {"smiles": "Cc1ccccc1C(=O)N1CCC2(CCCN2CCN(C)C)CC1.O=C(O)C(F)(F)F.O=C(O)C(F)(F)F", "Percent Effect": 12.9}, {"smiles": "Cc1cnc(C(=O)N2Cc3ncn(C)c3C(COCC(C)C)C2)cn1.O=C(O)C(F)(F)F", "note": "(stereo not drawn)", "Percent Effect": 6.608}, {"smiles": "COCCNC(=O)c1sc2ccccc2c1C1CCC(CN)CC1.Cl", "note": "(stereo not drawn)", "Percent Effect": 16.29}, {"smiles": "Cc1cccn2cc(CN3CCCC(O)C3)nc12", "note": "(stereo not drawn)", "Percent Effect": -6.265}, {"smiles": "CN1CCC/C1=N\\S(=O)(=O)c1ccc(NC(=O)c2ccc(Cl)cc2)cc1", "Percent Effect": -4.489}, {"smiles": "CCc1nc(C2CCCN2CCc2ccccn2)no1", "note": "(stereo not drawn)", "Percent Effect": 107.9}, {"smiles": "CCC1(O)CCCN(c2nc(-c3ccccn3)nc3c2c(C)nn3C)C1", "note": "(stereo not drawn)", "Percent Effect": 100.9}, {"smiles": "CCC(CN1CCCCC1)NC(=O)C1(c2ccc(F)cc2)CC1.O=C(O)CC(O)(CC(=O)O)C(=O)O", "note": "(stereo not drawn)", "Percent Effect": -8.056}, {"smiles": "CCn1ccc(-c2cc(NCCCOc3cccc(C)c3)nc(C)n2)n1", "Percent Effect": 104.2}, {"smiles": "COc1cc2cc(C)c(SCCN3CCCC3)nc2cc1OC.Cl", "Percent Effect": 5.186}, {"smiles": "Fc1ccccc1CC1CCN(Cc2ccccn2)CC1", "Percent Effect": 54.97}, {"smiles": "c1csc(N2CCCN(Cc3noc(C4CC4)n3)CC2)n1", "Percent Effect": -6.96}, {"smiles": "O=C(O)C(F)(F)F.O=C(c1c[nH]cn1)N1CCC(F)(F)C2(CCN(c3cccc(F)c3)C2)C1", "note": "(stereo not drawn)", "Percent Effect": 53.67}, {"smiles": "Cc1ccc(-c2cn[nH]c2C2CCCN(c3nccc(N)n3)C2)cc1", "note": "(stereo not drawn)", "Percent Effect": 65.07}, {"smiles": "CCOCC1CN(CC2CCC2)Cc2nnn(CC3CC3)c21", "note": "(stereo not drawn)", "Percent Effect": 57.51}, {"smiles": "Cl.Cn1nc(C2CCCN(Cc3ccc(F)c(F)c3)C2)c2nccnc21", "note": "(stereo not drawn)", "Percent Effect": -15.39}, {"smiles": "O=C(C1NCCc2[nH]cnc21)N1CCC2(C=Cc3ccccc32)CC1", "note": "(stereo not drawn)", "Percent Effect": 4.298}, {"smiles": "COc1ccc2nnc(C(=O)NCC3CCCC3)nc2c1", "Percent Effect": 44.72}, {"smiles": "Cn1cc(C(=O)N2CC[C@@H]3[C@@H]2CCN3Cc2cccnc2)cn1.O=C(O)C(F)(F)F.O=C(O)C(F)(F)F", "Percent Effect": -1.797}, {"smiles": "Cc1nnc([C@@]23CCO[C@@H]2CCN(S(=O)(=O)c2ccccc2)C3)o1", "Percent Effect": 53.88}, {"smiles": "O=C(O)C(F)(F)F.O=C(O)c1c(-c2cccnc2)ncc2c1CCN(CC1CCOC1)C2", "note": "(stereo not drawn)", "Percent Effect": -9.377}, {"smiles": "CC(C)c1nn(C)cc1CNCc1ccnc(N(C)C)c1.Cl", "Percent Effect": -35.39}, {"smiles": "Cc1nc(CN2CCc3ncnc(-c4cccnc4)c3CC2)cs1.O=C(O)C(F)(F)F.O=C(O)C(F)(F)F", "Percent Effect": -25.69}, {"smiles": "CN(Cc1cc2n(n1)CCNC2)Cc1n[nH]c2c1CCC2", "Percent Effect": -1.948}, {"smiles": "CCc1nc(NCc2ccccn2)c2c(n1)c(C)nn2C", "Percent Effect": -15.98}, {"smiles": "COCCn1c2c(ccc1=O)CC(NCc1cccnc1OC)CC2.O=C(O)C(F)(F)F.O=C(O)C(F)(F)F", "note": "(stereo not drawn)", "Percent Effect": 19.47}, {"smiles": "Cc1cc2n(n1)CC(CNC1CCN(Cc3ccccc3C)CC1)CN2", "note": "(stereo not drawn)", "Percent Effect": 13.82}, {"smiles": "CCc1nnc(CN(C)Cc2cccc(C(=O)Nc3ccnn3C)c2)o1", "Percent Effect": 2.892}, {"smiles": "Cc1csc2ncc(-c3ccnc(N4CCCC[C@@H]4CO)n3)c(=O)n12", "Percent Effect": 73.7}, {"smiles": "CC1CN(C)CCN1C(=O)c1cnc2c(cnn2C2CCCC2)c1", "note": "(stereo not drawn)", "Percent Effect": -19.82}, {"smiles": "O=C(Cc1ccccn1)N1CCN2C[C@H](Oc3cncnc3)C[C@H]2C1.O=C(O)C(F)(F)F.O=C(O)C(F)(F)F", "Percent Effect": 3.514}, {"smiles": "CC(C)N1Cc2c(C(=O)N3CCOCC3)nn(C)c2C1.O=C(O)C(F)(F)F.O=C(O)C(F)(F)F", "Percent Effect": -12.04}, {"smiles": "CNc1cc(C)nc(C2CCN(CCO)CC2)n1", "Percent Effect": -3.64}, {"smiles": "O=C1CCNc2ncc(-c3ccc(Cl)cc3)cc2CN1C1CC1", "Percent Effect": 53.07}, {"smiles": "COCC(=O)N1CCCn2c(CN3CCOCC3)nnc2C1.O=C(O)C(F)(F)F", "Percent Effect": -20.35}, {"smiles": "Fc1ccc(N2CCCN(c3ccc(Cn4ccnc4)cn3)CC2)cc1", "Percent Effect": 107.2}, {"smiles": "CSc1nc(N)c2c(n1)N=C1COC(O)=C1C2c1cccc(O)c1", "note": "(stereo not drawn)", "Percent Effect": 4.116}, {"smiles": "Cc1noc(C(C)NC(=O)[C@@H](C)NC(=O)OC(C)(C)C)n1", "note": "(stereo partly drawn)", "Percent Effect": 4.198}, {"smiles": "CN(C)S(=O)(=O)N1C[C@H]2C[C@H](C(=O)NCc3ccccc3)[C@@H](C1)O2", "Percent Effect": -32.32}, {"smiles": "CCN1C[C@H]2[C@@H](C1)N(C(=O)Cc1ccsc1)CC[C@H]2OC.O=C(O)C(F)(F)F", "Percent Effect": -3.863}, {"smiles": "COc1ccc2[nH]cc(C(=O)CNc3nc(C)cs3)c2c1.I", "Percent Effect": 4.496}, {"smiles": "C[C@H]1CN(C(=O)c2ccoc2)C[C@@]12CCN(CCN(C)C)C2=O.O=C(O)C(F)(F)F", "Percent Effect": -17.94}, {"smiles": "CC(=O)N1CCC12CCN(Cc1ccco1)CC2.O=C(O)C(F)(F)F", "Percent Effect": -13.47}, {"smiles": "CNC(=O)CN1CCCC12CCN(C(=O)c1ccoc1)CC2.O=C(O)C(F)(F)F", "Percent Effect": 6.336}, {"smiles": "CC(O)CN1CCC(CNCc2c[nH]nc2C(C)(C)C)CC1", "note": "(stereo not drawn)", "Percent Effect": 0.7064}, {"smiles": "CC(=O)Nc1ccc(OCc2noc(C(=O)N3CCCC3)n2)cc1", "Percent Effect": 4.312}, {"smiles": "COc1ccc(-c2cc(C3CCNCC3)ccn2)cc1.Cl", "Percent Effect": -16.31}, {"smiles": "Cc1cccnc1CN(C)C(C(=O)O)c1ccc(-c2ccn[nH]2)cc1", "note": "(stereo not drawn)", "Percent Effect": 46.05}, {"smiles": "Cl.Cn1ccnc1N1CCN(C(=O)Cc2ccc(Cl)cc2)CC1", "Percent Effect": -26.02}, {"smiles": "c1cnnc(NCC2CN(CCN3CCCCC3)CCO2)c1", "note": "(stereo not drawn)", "Percent Effect": 4.077}, {"smiles": "CNc1cncc(C2CCCN2Cc2ccn(C)n2)n1", "note": "(stereo not drawn)", "Percent Effect": -19.6}]}]}
